Assay results reported in the supplement of paper PMC11219838.
Values without a mark were called inactive.

Tests used:
Details in all cases: 60 µM; 5 days; temperature: 20 °C
Meloidogyne hapla J2 = assay: proportion of mobile M. hapla J2 relative to DMSO control (fraction of DMSO control); higher = more viable, less nematicidal, active = 0.7 or less
Method in brief: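 Sealed 96-well plates, each well holding around 25 M. hapla J2 in distilled water with compound pinned to 60 µM final (0.6% v/v DMSO), were shaken at 200 rpm for 5 days at 20 °C. Then 2 µL of 1 M NaOH was added to each well. Microscope-scored mobility was normalised to the mean of DMSO-only wells from the same plate. Eight such wells were on each plate, and the two biological replicates were averaged.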

[1] = tested on: Caenorhabditis elegans dauer (daf-2(e1370)); assay: proportion of mobile C. elegans dauer larvae relative to DMSO control (fraction of DMSO control); higher = more viable, less nematicidal, active = 0.63 or less; extreme values may be limits of the assay
Method in brief: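 Synchronized C. elegans daf-2(e1370) larvae were held at 25 °C for 48 h on MYOB plates with E. coli OP50 to form dauers, and about 20 dauers were added per 96-well well in liquid NGM. Compound was pinned to 60 µM final (0.6% v/v DMSO), and sealed plates were shaken at 200 rpm for 5 days at 20 °C. The proportion of mobile worms was scored under a dissection microscope relative to DMSO controls and averaged over two biological replicates.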

Ditylenchus dipsaci = assay: proportion of mobile D. dipsaci (mixed stage) relative to DMSO control (fraction of DMSO control); higher = more viable, less nematicidal, active = 0.86 or less; extreme values may be limits of the assay
Method in brief: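 Mobility, expressed relative to DMSO controls, is the mean of two biological replicates. The test organisms were D. dipsaci grown on pea plants in Gamborg B-5 agar and extracted into water by filter funnel, with about 20 added per well of a 96-well plate in distilled water. Compound was pinned to 60 µM final (0.6% v/v DMSO), plates were sealed and shaken at 200 rpm for 5 days at 20 °C, and mobile worms were scored under a microscope once 2 µL 1 M NaOH had been added.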

| Structure (SMILES) | proportion of mobile M. hapla J2 (Meloidogyne hapla J2) | proportion of mobile C. elegans dauer larvae [1] | proportion of mobile D. dipsaci (Ditylenchus dipsaci) |
| --- | --- | --- | --- |
| CCOc1ccc(-c2nc(-c3ccccc3)no2)cc1 | 0.922 | 1 | 1 |
| Brc1ccc(-c2nc(-c3ccccc3)no2)cc1 | 1 | 1 | 1 |
| CCN(CC)C(=O)CSc1nnc(-c2cccc(Cl)c2)o1 | 0.922 | 1 | 1 |
| Clc1cccc(-c2nc(-c3ccccc3Cl)no2)c1 | 0.991 | 1 | 1 |
| Cc1ccc(-c2noc(COc3ccccc3C)n2)cc1 | 1.01 | 1 | 1 |
| COc1ccc(Cl)cc1-c1nnc(SCC(=O)Nc2nccs2)o1 | 0.826 | 1 | 1 |
| c1ccc(-c2noc(COc3ccc4c(c3)CCCC4)n2)cc1 | 0.923 | 1 | 1 |
| COc1ccc(-c2noc(COc3ccc(Br)cc3)n2)cc1 | 1 | 1 | 1 |
| Cc1ccc(OCc2nc(-c3ccc(Cl)cc3)no2)cc1 | 0.901 |  | 1 |
| Cc1ccc(-c2noc(COc3ccc(C)cc3C)n2)cc1 | 1.02 |  | 1 |
| COc1cccc(-c2noc(CSc3ccccc3)n2)c1 | 1.03 |  | 1 |
| COc1ccc(-c2noc(COc3ccc(Cl)cc3C)n2)cc1 | 0.94 |  | 1 |
| Cc1ccc(C(=O)Nc2ccccc2-c2nc(-c3ccncc3)no2)cc1C | 1.06 |  | 1 |
| Cc1cccc(-c2noc(COc3ccc(Br)cc3)n2)c1 | 0.882 |  | 1 |
| C=CCSc1nnc(-c2ccc(Br)cc2)o1 | 0.591 (active) |  | 0.85 (active) |
| Cc1cc(NC(=O)CSc2nnc(-c3ccc(Cl)cc3Cl)o2)no1 | 0.833 |  | 1 |
| O=C(CSc1nnc(-c2cccc(Cl)c2)o1)N1CCCCC1 | 1 |  | 1 |
| COc1cccc(-c2noc(-c3cccc(F)c3)n2)c1 | 1.01 |  | 1 |
| Fc1cccc(-c2nc(-c3cccnc3)no2)c1 | 1.08 |  | 1 |
| Cc1cc(C)c(CSc2nnc(-c3ccccc3)o2)c(C)c1 | 0.962 |  | 1 |

| Structure (SMILES) | proportion of mobile M. hapla J2 (Meloidogyne hapla J2) | proportion of mobile C. elegans dauer larvae [1] | proportion of mobile D. dipsaci (Ditylenchus dipsaci) |
| --- | --- | --- | --- |
| CCc1nc(-c2ccc(-c3ccccc3)nc2OC)no1 | 0.99 |  | 1 |
| O=C(Nc1ccc(-c2noc(COc3ccccc3Cl)n2)cc1)c1ccccn1 | 1.02 |  | 1 |
| COc1ccc(-c2nnc(SCC(=O)Nc3ccccc3C(C)C)o2)cc1 | 0.877 |  | 1 |
| O=C(CSc1nnc(-c2ccncc2)o1)Nc1ccc(Cl)cc1Cl | 0.57 (active) |  | 1 |
| COc1cccc(-c2noc(-c3ccccc3C)n2)c1 | 1.06 |  | 1 |
| CC1CCN(C(=O)CSc2nnc(-c3cccc(Cl)c3)o2)CC1 | 1.02 |  | 1 |
| Cc1ccc(OCc2nc(-c3ccc(Br)o3)no2)cc1C | 1 |  | 1 |
| CNC(=O)c1ccccc1-c1nc(-c2ccccc2Cl)no1 | 1 |  | 1 |
| Clc1ccccc1-c1noc(-c2ccccc2Cl)n1 | 1.02 |  | 1 |
| Cc1ccc(CSc2nnc(-c3ccncc3)o2)cc1 | 0.951 |  | 0.75 (active) |
| Cc1ccc(-c2nc(-c3cccc(C(F)(F)F)c3)no2)cc1 | 1.04 |  | 1 |
| Cc1ccc(-c2nnc(SCC(=O)NCCc3ccccc3)o2)cc1 | 1.01 |  | 1 |
| Cc1ccc(-c2noc(COc3ccc(Cl)cc3)n2)cc1 | 1.02 |  | 1 |
| CC(=O)c1cccc(NC(=O)CSc2nnc(-c3ccccc3)o2)c1 | 0.937 |  | 1 |
| COc1ccc(-c2nnc(SCC(=O)N(C)c3ccccc3)o2)cc1 | 1.05 |  | 1 |
| Cc1csc(NC(=O)CSc2nnc(-c3ccccc3Cl)o2)n1 | 0.849 |  | 1 |
| O=C(Nc1ccccc1-c1nc(-c2cccnc2)no1)c1cccs1 | 1.02 |  | 1 |
| CC(C)Oc1ccc(-c2nc(-c3cccnc3)no2)cc1 | 0.899 |  | 0.675 (active) |
| O=C(CSc1nnc(-c2ccc(Cl)cc2)o1)NCc1ccccc1 | 0.901 |  | 1 |
